Assay results: the supplement of paper PMC8728848
Shown is part of a subset that was picked to be rich in the strongest signals.

Legend:
Experiment in all cases: glycan array binding signal (z-score within array); higher = stronger binding
Settings in all cases: glycan notation: IUPAC condensed, linker removed
[1] = biological target: Fuc(a1-2)Gal(b1-3)GlcNAc(b1-2)Man(a1-3)[Fuc(a1-2)Gal(b1-3)GlcNAc(b1-2)Man(a1-6)]Man(b1-4)GlcNAc(b1-4)[Fuc(a1-6)]GlcNAc
In short: (§1)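 From the Consortium for Functional Glycomics database, 3228 arrays were curated, keeping only those whose protein sequence was available. Binding is given as a within-array Z-score averaged across arrays sharing a protein sequence and across linkers. Negative Z-scores can be read as non-binding.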

[2] = biological target: Fuc(a1-2)Gal(b1-4)GlcNAc(b1-3)Gal(b1-4)GlcNAc(b1-2)Man(a1-3)[Fuc(a1-2)Gal(b1-4)GlcNAc(b1-3)Gal(b1-4)GlcNAc(b1-2)Man(a1-6)]Man(b1-4)GlcNAc(b1-4)GlcNAc
In short: as §1

[3] = biological target: Fuc(a1-2)[Gal(a1-3)]Gal(b1-3)GlcNAc(b1-6)GalNAc
In short: as §1

[4] = biological target: Fuc(a1-2)[Gal(a1-3)]Gal(b1-4)GlcNAc(b1-6)GalNAc
In short: as §1

[5] = biological target: Fuc(a1-2)[GalNAc(a1-3)]Gal(b1-4)GlcNAc(b1-2)Man
In short: as §1

[6] = biological target: Fuc(a1-2)[GalNAc(a1-3)]Gal(b1-4)GlcNAc(b1-6)GalNAc
In short: as §1

[7] = biological target: Fuc(a1-2)[GalNAc(b1-3)]Gal
In short: as §1

Gal(a1-3)Gal = biological target: Gal(a1-3)Gal
In short: as §1

[8] = biological target: Gal(a1-3)Gal(b1-4)GlcNAc(b1-6)GalNAc
In short: as §1

[9] = biological target: Gal(a1-3)Gal(b1-4)[Fuc(a1-3)]GlcNAc(b1-2)Man(a1-3)[Gal(a1-3)Gal(b1-4)[Fuc(a1-3)]GlcNAc(b1-2)Man(a1-6)]Man(b1-4)GlcNAc(b1-4)GlcNAc
In short: as §1

Gal(a1-3)GalNAc = biological target: Gal(a1-3)GalNAc
In short: as §1

[10] = biological target: Gal(a1-3)[Gal(a1-4)]Gal(b1-4)GlcNAc
In short: as §1

Gal(a1-4)Gal(b1-4)Glc = biological target: Gal(a1-4)Gal(b1-4)Glc
In short: as §1

[11] = biological target: Gal(b1-3)GlcNAc(b1-2)Man(a1-3)[Gal(b1-3)GlcNAc(b1-2)Man(a1-6)]Man(b1-4)GlcNAc(b1-4)[Fuc(a1-6)]GlcNAc
In short: as §1

[12] = biological target: Gal(b1-3)GlcNAc(b1-6)Gal(b1-4)GlcNAc
In short: as §1

[13] = biological target: Gal(b1-3)GlcNAc(b1-6)GalNAc
In short: as §1

[14] = biological target: Gal(b1-3)[Fuc(a1-4)]GlcNAc(b1-3)Gal(b1-3)[Fuc(a1-4)]GlcNAc
In short: as §1

[15] = biological target: Gal(b1-3)[Neu5Ac(a2-6)]GlcNAc(b1-4)Gal(b1-4)Glc
In short: as §1

[16] = biological target: Gal(b1-4)GlcNAc(b1-2)Man(a1-3)[Gal(b1-4)GlcNAc(b1-2)Man(a1-6)][Gal(b1-4)GlcNAc(b1-4)]Man(b1-4)GlcNAc(b1-4)[Fuc(a1-6)]GlcNAc
In short: as §1

[17] = biological target: Gal(b1-4)GlcNAc(b1-3)Gal(b1-4)GlcNAc(b1-2)[Gal(b1-4)GlcNAc(b1-3)Gal(b1-4)GlcNAc(b1-6)]Man(a1-6)[Gal(b1-4)GlcNAc(b1-3)Gal(b1-4)GlcNAc(b1-2)Man(a1-3)]Man(b1-4)GlcNAc(b1-4)[Fuc(a1-6)]GlcNAc
In short: as §1

[18] = biological target: Gal(b1-4)GlcNAc(b1-3)Gal(b1-4)GlcNAc(b1-3)Gal(b1-4)GlcNAc(b1-2)[Gal(b1-4)GlcNAc(b1-3)Gal(b1-4)GlcNAc(b1-3)Gal(b1-4)GlcNAc(b1-6)]Man(a1-6)[Gal(b1-4)GlcNAc(b1-3)Gal(b1-4)GlcNAc(b1-3)Gal(b1-4)GlcNAc(b1-2)Man(a1-3)]Man(b1-4)GlcNAc(b1-4)[Fuc(a1-6)]GlcNAc
In short: as §1

[19] = biological target: Gal(b1-4)GlcNAc(b1-3)Gal(b1-4)GlcNAc(b1-3)Gal(b1-4)GlcNAc(b1-3)Gal(b1-4)GlcNAc(b1-2)[Gal(b1-4)GlcNAc(b1-3)Gal(b1-4)GlcNAc(b1-3)Gal(b1-4)GlcNAc(b1-3)Gal(b1-4)GlcNAc(b1-6)]Man(a1-6)[Gal(b1-4)GlcNAc(b1-3)Gal(b1-4)GlcNAc(b1-3)Gal(b1-4)GlcNAc(b1-3)Gal(b1-4)GlcNAc(b1-2)Man(a1-3)]Man(b1-4)GlcNAc(b1-4)[Fuc(a1-6)]GlcNAc
In short: as §1

[20] = biological target: Gal(b1-4)GlcNAc(b1-3)Gal(b1-4)GlcNAc(b1-3)Gal(b1-4)GlcNAc(b1-3)Gal(b1-4)GlcNAc(b1-3)Gal(b1-4)GlcNAc(b1-3)Gal(b1-4)GlcNAc(b1-2)Man(a1-3)[Gal(b1-4)GlcNAc(b1-3)Gal(b1-4)GlcNAc(b1-3)Gal(b1-4)GlcNAc(b1-3)Gal(b1-4)GlcNAc(b1-3)Gal(b1-4)GlcNAc(b1-3)Gal(b1-4)GlcNAc(b1-2)Man(a1-6)]Man(b1-4)GlcNAc(b1-4)GlcNAc
In short: as §1

[21] = biological target: Gal(b1-4)GlcNAc(b1-6)[Gal(b1-4)GlcNAc(b1-3)]GalNAc
In short: as §1

Gal3S(b1-3)GalNAc = biological target: Gal3S(b1-3)GalNAc
In short: as §1

[22] = biological target: Gal3S(b1-4)[Fuc(a1-3)]GlcNAc6S
In short: as §1

GalNAc(b1-3)Gal = biological target: GalNAc(b1-3)Gal
In short: as §1

B1: DC-ASGPR L+GEE (Homo sapiens) (protein)
chain: MTRTYENFQYLENKVKVQGFKNGPLPLQSLLQRLRSGPCHLLLSLGLGLLLLVIICVVGFQNSKFQRDLVTLRTDFSNFTSNTVAEIQALTSQGSSLEETIASLKAEVEGFKQERQAGVSELQEHTTQKAHLGHCPHCPSVCVPVHSEMLLRVQQLVQDLKKLTCQVATLNNNGEEASTEGTCCPVNWVEHQDSCYWFSHSGMSWAEAEKYCQLKNAHLVVINSREEQNFVQKYLGSAYTWMGLSDPEGAWKWVDGTDYATGFQNWKPGQPDDWQGHGLGGGEDCAHFHPDGRWNDDVCQRPYHWVCEAGLGQTSQESH
[1]
  glycan array binding signal (z-score): -0.314
[2]
  glycan array binding signal (z-score): 0.538
[3]
  glycan array binding signal (z-score): 2.67
[4]
  glycan array binding signal (z-score): -0.492
[5]
  glycan array binding signal (z-score): 0.54
[6]
  glycan array binding signal (z-score): 3.41
[7]
  glycan array binding signal (z-score): 3.61
Gal(a1-3)Gal
  glycan array binding signal (z-score): 0.243
[8]
  glycan array binding signal (z-score): 3.21
[9]
  glycan array binding signal (z-score): 0.091
Gal(a1-3)GalNAc
  glycan array binding signal (z-score): -0.254
[10]
  glycan array binding signal (z-score): -0.371
Gal(a1-4)Gal(b1-4)Glc
  glycan array binding signal (z-score): -0.702
[11]
  glycan array binding signal (z-score): -0.527
[12]
  glycan array binding signal (z-score): -0.073
[13]
  glycan array binding signal (z-score): 3.3
[14]
  glycan array binding signal (z-score): -0.093
[15]
  glycan array binding signal (z-score): -0.382
[16]
  glycan array binding signal (z-score): -0.406
[17]
  glycan array binding signal (z-score): -0.323
[18]
  glycan array binding signal (z-score): 0.024
[19]
  glycan array binding signal (z-score): 2.52
[20]
  glycan array binding signal (z-score): 0.991
[21]
  glycan array binding signal (z-score): -0.432
Gal3S(b1-3)GalNAc
  glycan array binding signal (z-score): 0.442
[22]
  glycan array binding signal (z-score): 0.135
GalNAc(b1-3)Gal
  glycan array binding signal (z-score): 3.04
